Only a selection was taken, and hits are over-represented in it overall.
NTMT1 inh – Primary qHTS for Inhibitors of N-terminal methyltransferase 1 (NTMT1): MTaseGlo Assay; NTMT1 MTase-Glo SAH luminescence, purified enzyme; Potency, µM (highest dose often 114 µM), for the others: at the top dose activity change, negative = inhibition, hits mostly inhibitors; actives 2.5% (n = 59,000);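 further: potency means the concentration at half of the fitted maximal effect; plate controls were DMSO vehicle for no effect and no enzyme for full effect; nearly all actives have a fitted effect of over 65% in size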
DYRK1A inh-1 – Assay for Inhibitors of Dual-Specificity Tyrosine-(Y)-Phosphorylation Regulated Kinase 1A (Kinase-Glo assay). recombinant DYRK1A, Kinase-Glo ATP depletion luminescence. actives 80% (n = 100). Potency, µM (series often up to 76.9 µM), inactives show top-dose activity change, negative = inhibition, usual class: inhibitors. AID 2705, 2010. shares compounds with NTMT1 inh
CLK4 inh – Kinase Inhibition Study on Inhibitors of CDC-like Kinase 4 (Reaction Biology data): SAR round 2. shares compounds with NTMT1 inh. Reaction Biology kinase assay, 10 uM ATP. Potency, µM, usual class: inhibitors. actives 100% (n = 65); calls by dose curve
DYRK1A inh-2 – Kinase Inhibition Study on Inhibitors of Dyrk1a (Reaction Biology data); Reaction Biology kinase assay, 10 uM ATP; Potency, µM, hits mostly inhibitors; AID 504424, 2011; actives 90% (n = 65); shares compounds with NTMT1 inh;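 active means compounds that showed inhibition of Dyrk1a and received a fitted potency; inactive means compounds that showed no inhibition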
CLK2 RBC – Kinase Inhibition Study on Inhibitors of CDC-like Kinase 2 (Reaction Biology data); Potency, µM, hits mostly inhibitors; Reaction Biology kinase assay, 10 uM ATP; shares compounds with NTMT1 inh; actives 90% (n = 65);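 active means compound that inhibits Clk2 kinase in the dose series, with an IC50 potency reported; inactive means no inhibition seen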
CLK3 inh – Kinase Inhibition Study on Inhibitors of CDC-like Kinase 3 (Reaction Biology data); shares compounds with NTMT1 inh; recombinant CLK3 kinase assay, 10 uM ATP; Potency, µM, actives largely listed as inhibitors; actives 40% (n = 65); AID 504428, 2011;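 active means compounds that inhibited Clk3 enough in the ten-dose series to give a half-maximal potency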
Target sequence (P49761 whole entry, looked up): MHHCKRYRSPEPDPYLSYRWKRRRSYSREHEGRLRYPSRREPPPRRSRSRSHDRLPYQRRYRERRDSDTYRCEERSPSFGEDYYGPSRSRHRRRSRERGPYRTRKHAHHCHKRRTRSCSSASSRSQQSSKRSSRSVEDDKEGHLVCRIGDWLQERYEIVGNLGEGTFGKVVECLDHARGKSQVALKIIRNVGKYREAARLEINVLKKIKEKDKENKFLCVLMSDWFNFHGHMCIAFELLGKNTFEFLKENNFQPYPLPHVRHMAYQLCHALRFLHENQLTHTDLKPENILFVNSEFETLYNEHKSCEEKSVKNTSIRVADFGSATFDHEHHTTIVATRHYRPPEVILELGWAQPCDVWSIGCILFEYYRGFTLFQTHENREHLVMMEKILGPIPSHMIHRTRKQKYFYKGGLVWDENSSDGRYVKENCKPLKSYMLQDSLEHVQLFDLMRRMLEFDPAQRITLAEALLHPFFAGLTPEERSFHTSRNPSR
DYRK1B RBC – Kinase Inhibition Study on Inhibitors of Dyrk1b (Reaction Biology data) | Potency, µM, most hits filed as inhibitors | actives 80% (n = 65) | Recombinant Dyrk1b kinase assay, 10 uM ATP | shares compounds with NTMT1 inh;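 active means compounds whose dose response shows an inhibitor phenotype against the kinase Dyrk1b; inactive means compounds showing no inhibitor phenotype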
CLK1 inh – Kinase Inhibition Study on Inhibitors of CDC-like Kinase 1 (Reaction Biology data). shares compounds with NTMT1 inh. recombinant Clk1 kinase assay, 10 uM ATP. Potency, µM, most hits filed as inhibitors. actives 90% (n = 65);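 active means compounds that block the splicing kinase Clk1 enough to give a fitted half-inhibition concentration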
HSD17B4 counter – Extended Characterization of HPGD Inhibitors: Counterscreen Against HSD17b4. purified HSD17B4, estradiol/NAD+, NADH fluorescence. actives 10% (n = 230). Potency, µM (highest dose often 57.1 µM), inactives show top-dose activity change, negative = inhibition, most hits filed as inhibitors. shares compounds with NTMT1 inh
ALDH1A1 counter – Extended Characterization of HPGD Inhibitors: Counterscreen Against ALDH1A1; shares compounds with NTMT1 inh; actives 93% (n = 230); recombinant ALDH1A1, NADH fluorescence, propionaldehyde/NAD+; Potency, µM (highest dose often 57.1 µM), for inactives: at the top dose activity change, negative = inhibition, hits mostly inhibitors; AID 743195, 2013
Numbers without * were called inactive; i = inactive; ? = inconclusive; / = not tested or not shown; [ ] = remark or other dose. Unless noted, the call rests on the fitted dose curve; in most records, active means well fitted curve in the direction sought with a large enough effect; inconclusive means small, poorly fitted or top-dose-only effect, or another doubt; inactive means no such curve, though single readings can be large; an effect the other way counts as inactive or inconclusive.

SMILES | NTMT1 inh | DYRK1A inh-1 | CLK4 inh | DYRK1A inh-2 | CLK2 RBC | CLK3 inh | DYRK1B RBC | CLK1 inh | others
Cc1ccc(-n2cnc3cc(C(=O)N4CCCCC4)ccc32)cc1 | 2.2% | / | / | / | / | / | / | /
CN(C)CCNc1ncnc2ccc(-c3ccc4c(c3)OCO4)cc12 | ? | 1.64µM* | 1.94* | 1.39µM* | 15µM* | i | 7.34µM* | 4.16µM*
c1nc(NCc2ccc3c(c2)OCO3)c2cc(-c3ccc4c(c3)OCCO4)ccc2n1 | -1.6% | / | / | / | / | / | / | /
c1nc(NCC2CCCC2)c2cc(-c3ccc4c(c3)OCO4)ccc2n1 | ? | 0.0654µM* | / | / | / | / | / | /
O=C(c1ccc2c(c1)ncn2-c1cccc(C(F)(F)F)c1)N1CCCCC1 | -0.5%[57.5 µM] | / | / | / | / | / | / | / | HSD17B4 counter=-12.4%;ALDH1A1 counter=?
Cc1cc(CNc2ncnc3ccc(-c4ccc5c(c4)OCO5)cc23)c(C)o1 | ? | 0.367µM* | 0.444* | 0.581µM* | 15µM* | i | 4.92µM* | 0.864µM*
CN1CCCC1CCNc1ncnc2ccc(-c3ccc4c(c3)OCO4)cc12 (stereo unspecified) | -29.1%[57.5 µM] | 4.12µM* | 7.09* | 5.58µM* | 8.56µM* | i | 8.23µM* | 5.19µM*
